Test [1] can be described thus: qHTS assay to identify small molecule inhibitors of chordoma cells - UCH-1 (AID 1259355). Also: nearly all actives have a fitted effect of over 55% in size. As to conditions: UCH-1 chordoma viability, CellTiter-Glo, 48 h, combination, with auranofin plus four topoisomerase inhibitors; series mostly up to 46.1 µM. In a few lines: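 Seed 800 cells per well; incubate overnight at 37 C, 5% CO2. Add test compounds (15 concentrations), then the auranofin–topoisomerase-agent combination. Incubate 48hr, add CellTiter-Glo, wait 30min, read luminescence.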
Background: In qHTS, concentration-response curves come from the screen itself.

Test [2] can be described thus: qHTS assay to identify small molecule inhibitors of chordoma cells - UCH-2 (AID 1259356). As to conditions: UCH-2 chordoma viability, CellTiter-Glo ATP luminescence, 48 h; series mostly up to 46.1 µM.
Test [3] can be described thus: P-glycoprotein substrates identified in KB-8-5-11 adenocarcinoma cell line, qHTS therapeutic library screen (AID 1346987). Also: nearly all actives have a fitted effect of over 65% in size. Also: potency is read from the fitted curve at half-maximal effect. The settings on record: KB-8-5-11 (P-gp overexpressing) viability, CellTiter-Glo, 72 h; series mostly up to 44.5 µM. In a few lines:
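Steps: plate 500 KB-8-5-11 cells/well in DMEM + 10% FCS (colchicine removed); pin compounds in dose-response; incubate 72 h, 37 degree C, 5% CO2; add CellTiter-Glo, 5 min; read luminescence.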

Inconclusive results are not listed. Activity calls are given as the source filed them. Calls follow the shape of the dose curve; as a rule, active = well fitted curve in the direction sought with a large enough effect; inconclusive = small, poorly fitted or top-dose-only effect, or another doubt; inactive = no such curve, though single readings can be large; an effect the other way counts as inactive or inconclusive.

As to `O=C(O)c1ccc(NC(=O)[C@H](Cc2ccc(O)cc2)NC(=O)c2ccccc2)cc1`, the Potency entry in test [1], in test [2] and in test [3] was “inactive” throughout.

For `CCOC(=O)[C@H](CS)NCCN[C@@H](CS)C(=O)OCC`, the Potency entry in test [1], in test [2] and in test [3] was “inactive” each time.

Regarding `Cc1ccc(S(=O)(=O)NC(=O)N[C@@H](C)Cc2ccccc2)cc1`, the Potency entry in test [1], in test [2] and in test [3] was “inactive” in each case.

`CN1CCc2c(c3ccccc3n2Cc2ccccc2)C1`: the Potency entry in test [1], in test [2] and in test [3] was “inactive” in each case.

As to `CSCCC(N)C(=O)O` (stereo unspecified), the Potency entry in test [1], in test [2] and in test [3] was “inactive” in each case.

Consider `NC(=O)C1c2ccccc2CCc2ccccc21`, for which the Potency result in test [1], in test [2] and in test [3] was “inactive” throughout.

In the case of `O=C(O)c1ccc(OCCn2ccnc2)cc1`, the Potency entry in test [1], in test [2] and in test [3] was “inactive” throughout.

Consider `C[C@]12CC[C@@H]3c4ccc(O)cc4CC[C@H]3[C@@H]1CC[C@@H]2OP(=O)(O)O`, for which the Potency entry in test [1] and in test [2] was “inactive” each time. The Potency in test [3] is 20.6 µM (active).

Turning to `NCC[C@H](O)C(=O)N[C@@H]1C[C@H](N)[C@@H](O[C@H]2O[C@H](CN)CC[C@H]2N)[C@H](O)[C@H]1O[C@H]1O[C@H](CO)[C@@H](O)[C@H](N)[C@H]1O`, the Potency result in test [1], in test [2] and in test [3] was “inactive” throughout.

As for `O=P(O)(O)OP(=O)(O)OP(=O)(O)O`, the Potency result in test [1], in test [2] and in test [3] was “inactive” in each case.

`O=C(O)c1cc(O)c2c(c1)[C@H]([C@H]1c3cc(C(=O)O)cc(O)c3C(=O)c3c(O[C@@H]4O[C@H](CO)[C@@H](O)[C@H](O)[C@H]4O)cccc31)c1cccc(O[C@@H]3O[C@H](CO)[C@@H](O)[C@H](O)[C@H]3O)c1C2=O`: the Potency entry in test [1], in test [2] and in test [3] was “inactive” throughout.

Consider `NC(=O)OC[C@@H]1[C@H](NC(=O)/C(=N\OCC(=O)O)c2csc(N)n2)C(=O)N1S(=O)(=O)O`, for which the Potency result in test [1], in test [2] and in test [3] was “inactive” each time.

The record behind these values is PubChem BioAssay (NCATS).
